Several values for one entry are separate records, joined by “and”; a condition that tells them apart may be missing. Identical values can stand only once. The panel holds about 83,000 compounds, 20% with a hit somewhere; the sample as a whole holds those more often.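 Step 1: grow cells in 96-well plates. Step 2: add test compound at a single concentration. Step 3: incubate 48 h. Step 4: record percent growth.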 Activity calls are given as the source filed them.

The test system of the first experiment is HL-60(TB) leukemia. Nature of the experiment: NCI-60 one-dose screen, 48 h (100 = growth as untreated, 0 = no growth, -100 = all killed). As to conditions: 10 µM. Here is the method:
Growth inhibition of the HL-60(TB) human tumor cell line is measured as a screen for anti-cancer activity. Cells are grown in 96 well plates and exposed to the test compound for 48 hours. Compounds are tested at a single concentration, which is 10^-5 M for most compounds. The reported endpoint is percent growth (GI% or GIPRCNT), where numbers from 0 - 100% represent growth inhibition, and numbers from -100% - 0 represent cell death. For example, a value of 40 represents 60% growth inhibition. A value of 0 means no net growth occurred over the course of the experiment. A value of -40 indicates 40% of cells at the beginning of the experiment died by the end of the experiment. A value of -100 means all cells are dead at the end of the experiment.
NCI-60 Human Tumor Cell Lines Screen was performed using the standard one-dose NCI protocol, which is described in more detail at https://dtp.cancer.gov/discovery_development/nci-60/default.htm.
Compounds with GIPRCNT values below 10 were considered active. Activity score was based on GIPRCNT using the following formula: […]
Score is 0 for GIPRCNT values of 100 or above, 50 for GIPRCNT values of 0, and 100 for GIPRCNT values of -100.
On to `CCN(Cc1ccccc1)c1ccc(/C=C2\COc3ccccc3C2=O)cc1`, for which the growth was 78.3% (inactive).

Turning to `O=C(O)c1c(Cl)c(Cl)c(Cl)c(Cl)c1-c1c2cc(I)c(=O)c(I)c-2oc2c(I)c(O)c(I)cc12`, the growth was 103% (inactive) and 104% (inactive) and 109% (inactive).

Staying with this experiment, now noted: 10 µM unless noted.
On to `COc1ccc(C2=CC(c3ccc(Oc4ccnc5cc(Cl)ccc45)c(OC)c3)c3c(nc(OC)[nH]c3=O)N2)cc1` (stereo not given), for which the growth was 85.7% (inactive).

As to `CCN(CC)CCOc1ccc(-c2nc3cc(Cl)ccc3s2)cc1`, the growth is -74.2% (active).

Consider `CCCCOc1ccc(NC(=O)n2nc(N=NN(C)C)c3ccc(Cl)cc32)cc1`, for which the growth is 107% (inactive).

With `Fc1ccc(-c2nnc(-c3c(-c4ccc(F)cc4)nc4ncccn34)o2)cc1`, the growth is 87.8% (inactive).

Turning to `COC(=O)c1cccc(NC(=O)c2ccc(-c3cccc(N)c3)o2)c1`, the growth was 99.9% (inactive).

On to `O=S(=O)(Nc1ccc(Cl)cc1)c1ccc(-c2cnc(C3CC3)o2)cc1`, for which the growth is -36.7% (active).

Regarding `FC(F)(F)c1cccc(Nc2nc3ccccc3nc2Nc2cccc(C(F)(F)F)c2)c1`, the growth was -48.9% (active).

In the case of `COc1ccc2[nH]cc(-c3nc(-c4c[nH]c5ccncc45)cs3)c2c1`, the growth was 3.64% (active).

With `COc1ccc(Nc2nc(N/N=C/c3ccc(O)cc3)nc(Nc3ccc([N+](=O)[O-])cc3)n2)cc1`, the growth is 116% (inactive).

With `Cc1cc(O)c2c(c1)C(=O)c1cc(O)cc(O)c1C2=O`, the growth is 121% (inactive) and 83.6% (inactive).

With `Nc1nc(=S)c2[nH]cnc2[nH]1`, the growth was 13.9% (inactive) and -13.4% (active).

In the case of `Brc1c(-c2ccncc2)nc2n1CCS2`, the growth was 44.4% (inactive).

Turning to `Cc1ccc(Sc2oc(-c3ccc(C)cc3)nc2[P+](c2ccccc2)(c2ccccc2)c2ccccc2)cc1`, the growth was -45% (active).

As for `COc1ccccc1NC(=O)N=Nc1c(O)[nH]c2ccccc12`, the growth was 93.8% (inactive).

On to `CCC1S/C(=N\N=C(/C)c2ccco2)N(c2ccccc2)C1=O` (stereo not given), for which the growth is 106% (inactive).

Take `O/N=C(/c1ccccc1)c1ccc2c3c(cccc13)CC2`: the growth is 86.9% (inactive) and 101% (inactive).

As to `C/C=C/C(=O)OCCCCCCCCCCCC`, the growth is 85.2% (inactive).

Consider `COCCn1c(Nc2ccc(C(=O)NO)cc2)nc2ccccc21`, for which the growth is 11.9% (inactive).

Take `Nc1c(C(=O)Nc2cccc3ccccc23)sc2nc3c(cc12)COCC3`: the growth is -4.22% (active).

Regarding `O=C1NC(=S)S/C1=C\c1cc(Br)ccc1O`, the growth was 83.9% (inactive).

Turning to `COC(=O)c1cc(=O)nc(N/N=C/c2ccco2)s1`, the growth was 116% (inactive).

With `COC(=O)CCC(=O)c1ccccc1`, the growth was 94.7% (inactive).

With `OB1OCc2cc(/C=C/c3cccc(C(F)(F)F)c3)ccc21`, the growth was -6.49% (active).

On to `CCOC(=O)c1sc(NS(=O)(=O)c2ccccc2)nc1C`, for which the growth was 153% (inactive).

Consider `O=C(N/N=C/c1cc(Cl)ccc1O)C(=O)N/N=C/c1cc(Cl)ccc1O`, for which the growth was 46.1% (inactive).

For the compound `CCCCCCCCn1ccc2cc(NC(=O)CN3CCN(c4nc(C)cc(Cl)n4)CC3)ccc21`, the growth was 91.1% (inactive).

On to `COc1c(N)c2c(c([N+](=O)[O-])c1OC)C(=O)OC2`, for which the growth was 95.3% (inactive).

For the compound `COc1cccc2c1nc1cccc(OC)c1[n+]2[O-]`, the growth is 0.0729% (active).

Turning to `Cc1cc(N(CCNc2ccnc3cc(Cl)ccc23)Cc2ccco2)nc(Cl)n1`, the growth was -61.9% (active).

Consider `O=C(Nc1nc2ccc(C(=O)N3CCN(c4ccc(Cl)c(Cl)c4)CC3)cc2s1)c1ccc(NCCc2ccccc2)c([N+](=O)[O-])c1`, for which the growth was 101% (inactive).

For `O=C(Cc1ccccc1)NC(c1ccc(Cl)cc1)c1c(O)ccc2ccccc12` (stereo not given), the growth was 7.2% (active).

Turning to `Nc1ncnc2c1N=C(c1ccc3c(c1)OCO3)CC(c1cccc(Nc3ccnc4cc(Cl)ccc34)c1)N2` (stereo not given), the growth is 37.9% (inactive).

Consider `CN(C)CCCn1c(=O)c2ccccc2c2ccccc21`, for which the growth was 63.4% (inactive).

For `COc1ccc(-c2cn[nH]c2-c2cc(OC)c(OC)c(OC)c2)cc1N`, the growth was -17.8% (active) and -10.7% (active).

Regarding `COc1ccc(C2CC(c3ccc(Nc4nc(Nc5ccccc5)nc(Nc5ccccc5)n4)cc3)=NN2C(C)=O)cc1` (stereo not given), the growth is 95.1% (inactive).

With `CCCCn1c(=O)[nH]c(N)c(C(c2ccc(Cl)cc2)c2c(N)[nH]c(=O)n(CCCC)c2=O)c1=O`, the growth was 13.2% (inactive).

Staying with this experiment, now noted: 100 µM.
Take `CCN(Cc1ccccc1)c1ccc(/C=C2\COc3ccccc3C2=O)cc1`: the growth was 8.32% (active).

Consider `O=C(O)c1c(Cl)c(Cl)c(Cl)c(Cl)c1-c1c2cc(I)c(=O)c(I)c-2oc2c(I)c(O)c(I)cc12`, for which the growth is -52.2% (active).

For the origin of these results see PubChem BioAssay (NCI).
